# Assay outcomes (PubChem)
# tim10-1 inh – growth inhibitors of tim10-1 mutant yeast, primary screen, luminescence, uHTS; S. cerevisiae tim10-1 ts strain growth, BacTiter-Glo, 24 h; AID 463190, 2010; inhibition, % at 20 µM; actives 2.2% (n = 330,000);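 active means inhibition of at least 40%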;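 further: mutant grown at 25 °C; 0% = DMSO wells with yeast and 100% = wells holding no yeast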
# SUMO Mot1 rescue – yeast Mot1-301 growth rescue at high temperature, primary screen, SUMOylation pathway inhibitor project, S. cerevisiae, ATP luminescence, 38.5C; actives 1% (n = 320,000); S. cerevisiae Mot1-301 growth rescue; percent above DMSO median, 100 means doubled; growth rescue, % at 18.8 µM; AID 2716, 2010;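 active means every valid replicate shows activation above 250% relative to neutral control wells; inactive means the rest, any valid replicate at or below 250%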;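 further: OY570 slx delta 5 strain wells were the positive control but not used for scaling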
# PfHsp90 set2 – growth inhibition of PfHsp90-expressing yeast, primary screen, antimalarial PfHsp90 inhibitor project, S. cerevisiae, BacTiter-Glo luminescence, single point, set 2; inhibition, % at 9.4 µM; actives 0.32% (n = 310,000); AID 504621, 2011; BacTiter-Glo ATP, 48 h; yeast lacking PDR1 and PDR3 efflux regulators;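 active means every replicate shows inhibition above about 80%, whatever the replicate mean, limit read from the data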;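 further: 0% = DMSO neutral controls and 100% = 20 µM radicicol positive controls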
# tim23-1 inh – growth inhibitors of tim23-1 mutant yeast, primary screen, luminescence, uHTS; S. cerevisiae tim23-1 growth, BacTiter-Glo luminescence, 24 h; inhibition, % at 20 µM; actives 1.3% (n = 330,000); AID 463212, 2010;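 active means growth inhibition of the mutant yeast at or above 50%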;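 further: temperature-sensitive mutant grown at 25 °C; plate controls were DMSO-treated mutant yeast for no effect and medium wells lacking yeast for full effect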
# TIM10 inh – growth inhibitors of isogenic TIM10 control yeast, primary screen, counter-screen for tim10-1 yeast inhibitor project, luminescence, uHTS. S. cerevisiae TIM10 strain growth, BacTiter-Glo luminescence, 24 h. AID 463195, 2010. actives 1.4% (n = 330,000). inhibition, % at 10 µM;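 active means inhibition of 40% or more at the single tested concentration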;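 further: wild-type TIM10 isogenic control strain grown at permissive 25 °C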
# tim10 confirm – growth inhibitors of wild-type TIM10 yeast, confirmation, counter-screen for tim10-1 synthetic lethality project, single concentration, luminescence, S. cerevisiae. inhibition, % at 10 µM. shares compounds with TIM10 inh. AID 463215, 2010. actives 63% (n = 4,600). S. cerevisiae tim10 strain growth, BacTiter-Glo luminescence, 24 h;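 active means inhibition of yeast growth at or above a set limit in either of two replicates at 10 µM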;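 further: this counterscreen used the strain with wild-type TIM10; 0% = yeast with DMSO and 100% = medium wells lacking yeast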
# Numbers without * were called inactive; / = no result given. Shown are actives, neighbours in structure and some others; about 4.4% of the full set was active somewhere.
SMILES,tim10-1 inh,SUMO Mot1 rescue,PfHsp90 set2,tim23-1 inh,TIM10 inh,tim10 confirm
O=c1c2ccccc2ncn1-c1cccc(Cl)c1,4,6,0,16,3,/
CCN1CCCC1Cn1cnc2c([nH]c3ccc(OC)cc32)c1=O (stereo unspecified),11,-19,-22,2,-7,/
Cc1ccc(NS(=O)(=O)c2ccc(C(=O)N3CCCC(C(F)(F)F)C3)cc2)cc1 (stereo unspecified),5,2,12,3,-7,/
CC(C)(C)c1ccc(OCC(=O)NNC(=S)NC(=O)c2ccccc2[N+](=O)[O-])c(Br)c1,36,37,-16,45,49*,44*
NC(=O)CC[C@H](NC(=O)OCc1ccccc1)C(=O)OCc1ccc(Cl)cc1,15,0,-3,14,45*,-10
COc1ccc(OC)c(NC(=S)NCCC(c2ccccc2)c2ccccc2)c1,30,-14,-39,11,46*,14
CC(C)CC(=O)NC(=S)Nc1nc(-c2cccc3ccccc23)cs1,36,-17,-4,15,47*,-19
O=C1CC(c2ccc3c(c2)OCCO3)Oc2ccccc21 (stereo unspecified),29,268,-10,20,15,/
Oc1ccc(/C=N/Nc2ccnc3cc(Cl)ccc23)c(O)c1,5,-21,-15,7,47*,36*
COc1ccc(NC(=O)Nc2c(O)ccc3ccccc23)cc1,-66,7,-14,-11,-36,/
O=C(Cn1nc(C(=O)O)c2ccccc2c1=O)NC12CC3CC(CC(C3)C1)C2,37,1,1,32,68*,20
N#CC1(NC(=O)COc2ccc(S(=O)(=O)N3CCCC3)cc2[N+](=O)[O-])CCCCC1,11,-1,/,-9,9,/
CC(C)n1c(N2CCN(C(=O)Nc3ccccc3)CC2)nc2ccccc21,20,169,-12,24,44*,43*
CC(C)(C)C1CCC(=NNC(=S)Nc2cccnc2)CC1 (stereo unspecified),39,88,8,48,44*,35*
Cc1cc(C(C)(C)C)c(O)c(C(C)(C)C)c1,-13,649,-3,-17,4,/
O=C1C(c2ccnc3ccccc23)=C(O)c2ccccc21,13,/,24,23,55*,38*
COc1cc(NC(=O)CSc2cc(C)c3cc(C)cc(C)c3n2)c(C(=O)O)cc1OC,10,9,7,40,45*,18*
Cc1ccccc1N1CCN(C(=O)c2ccc(Oc3ccc(C(F)(F)F)cn3)cc2)CC1,38,-22,3,38,47*,43*
COc1ccc(C(=O)N2CC3(CC(c4cccc(NC(=O)CC(c5ccccc5)c5ccccc5)c4)=NO3)C[C@H]2C(N)=O)cc1 (stereo partly specified),24,5,10,22,96*,-5
COC(=O)CCS(=O)(=O)c1nc(-c2ccccc2)cc(C(F)(F)F)n1,20,-5,10,34,45*,31*
COc1cccc(/C=N/NC(=O)c2cc(-c3ccccn3)nc3ccccc23)c1O,19,0,22,25,45*,7
CCOC(=O)c1nc(Nc2ccccc2C)c2ccccc2n1,1,2,5,25,3,/
COc1ccc(-c2nn(-c3ccccc3)cc2/C=N/NC(=S)NC(C)C)cc1OC,36,45,-156,43,48*,49*
CCOc1ccc(S(=O)(=O)n2cnc(C)c2)cc1,-8,-22,-5,0,8,/
CCOC(=O)CCS(=O)(=O)c1nc(-c2ccccc2)cc(C(F)(F)F)n1,18,101,3,21,52*,58*
SMILES,tim10-1 inh,SUMO Mot1 rescue,PfHsp90 set2,tim23-1 inh,TIM10 inh,tim10 confirm
COc1ccc(C(=O)Nc2ccc3c(c2)nc2n3CCSC2)cc1,11,13,/,35,51*,42*
Cc1ccccc1-c1nnc2c3ccccc3c(C)nn12,4,173,-9,17,1,/
Cc1c(C(=O)Nc2nc3ccccc3[nH]2)oc2c(Cl)cccc12,4,42,-12,45,44*,24
Cc1nn(CC(=O)NCCN2CCCCC2C)c(=O)c2cc(-c3ccccc3)nn12 (stereo unspecified),11,5,20,13,6,/
Cc1ccc(Nc2nc(-c3sc(C)nc3C)cs2)cc1,23,143,-43,48,46*,49*
Oc1ccc(/C=N/NC(=S)NCC2CCCO2)cc1 (stereo unspecified),15,-17,5,9,2,/
COc1ccc(C(=O)O/N=C(\N)c2ccccn2)cc1,34,-1,72,49,42*,36*
S=C(NCc1cccs1)Nc1cc(Cl)cc(Cl)c1,39,14,-24,42,47*,56*
CN=c1scc(-c2cccs2)n1/N=C/c1ccccc1O,12,16,25,4,8,/
CCN(CC)c1nc(NN)nc(Nc2ccc(C)c(Cl)c2)n1,37,-6,20,32,32,/
CC(C)(C)C(=O)O/N=C1/C(=O)N(c2ccccc2)c2ccccc21,27,-6,/,25,52*,61*
O=C(COC(=O)CNC(=O)C1CCCCC1)Nc1ccccc1OC(F)F,-5,74,-1,-3,8,/
O=S(=O)(Nc1nnc(C2CC2)s1)c1ccccc1,-12,60,4,11,9,/
CN(C)/C=C1/Sc2ccccc2C1=O,7,10,-5,12,-1,/
Cc1ccc(-c2n[nH]c(=S)n2Cc2ccccc2)cc1,32,5,12,24,39,/
CCOc1ncccc1C(=O)Nc1cc(S(=O)(=O)N(CC)CC)ccc1N1CCOCC1,16,3,/,19,12,/
Cc1cc(-c2nc3ncccc3o2)ccc1NC(=O)c1ccc([N+](=O)[O-])o1,/,/,-14,/,/,/
Cc1occc1-c1nnc(SCC(=O)Nc2ccccc2)n1C,14,5,24,13,17,/
Cn1c2ccccc2c(=O)c2cc(C#Cc3ccsc3)ccc21,0,11,-36,-14,-8,/
CSc1ncccc1C(=O)OCC(=O)Nc1ccc(C)c(S(=O)(=O)N2CCOCC2)c1,-11,6,/,12,-12,/
Cc1cc(-c2nn3c(-c4ccccc4)nnc3s2)c2ccccc2n1,31,-22,-7,17,27,/
Cc1cccc(NC(=S)N/N=C/c2ccc([N+](=O)[O-])s2)c1,26,237,100*,24,58*,34*
